Not all results are given here.
aSyn UTR act: Activators via SNCA 5'UTR binding, MLPCN | alpha-synuclein 5'UTR reporter, activators screen | activity score, % (tested at 7.5 µM), hits read low | actives 7.1% (n = 300,000) | AID 1814; in the data active = activity score below about -60%
Starred values were filed as active, the others as inactive.

What do the screens show for `Clc1cccc2sc(N3CCCCC3)nc12`?
aSyn UTR act: -109.4*

How did Cc1cc(C(=O)CSc2nnc(N)s2)c(C)n1C1CC1 do in these assays?
aSyn UTR act: -88.1*

Results for COc1cc(C(=O)Nc2ccc3nc(N4CCN(C)CC4)cc(C)c3c2)cc(OC)c1OC ?
aSyn UTR act: -103.0*

How did CCn1c2ccccc2c2cc(NC(=O)c3cccc(OC)c3)ccc21 do in these assays?
aSyn UTR act: -179.7*

Results for O=C(Nc1cc2ccccc2oc1=O)c1ccccc1 ?
aSyn UTR act: 73.7

What do the screens show for `CCOC(=O)c1cc2c(nc1NC(=S)NCc1ccccc1)CCCC2`?
aSyn UTR act: -107.0*

Results for CN(C)c1ccc(/C=N/NC(=O)c2ccc3c(c2)OCO3)cc1 ?
aSyn UTR act: -103.6*

Results for O=C(Nc1cnc2ccccc2c1)c1cccnc1 ?
aSyn UTR act: -101.0*

Results for Cc1ccc(-c2nnc(SCC(=O)N3CCCC3)o2)cc1C ?
aSyn UTR act: -83.0*

Results for O=C(NCCS(=O)(=O)NCCc1ccccc1)c1ccccc1 ?
aSyn UTR act: -62.1*

How did O=C(Nc1nc(-c2ccc3c(c2)OCCO3)cs1)C1CCCC1 do in these assays?
aSyn UTR act: -150.8*

How did O=c1c(O)c(-c2ccc(O)cc2)oc2cc(O)cc(O)c12 do in these assays?
aSyn UTR act: -100.1*

How did CC1N/C(=C\C(=O)c2ccccc2)N(O)C1(C)C (stereo not given) do in these assays?
aSyn UTR act: -124.0*

How did O=C(CNC(=O)c1ccco1)Nc1ccc(Br)cc1 do in these assays?
aSyn UTR act: -141.6*

What do the screens show for `Cc1ccc(C(=O)NCCn2cc(SCC(=O)Nc3cc(C)on3)c3ccccc32)cc1`?
aSyn UTR act: -77.7*

Results for COc1ccc(/C=C/C(=O)CCC(=O)O)cc1 ?
aSyn UTR act: -77.6*

How did Cc1nc(-c2ccc(S(=O)(=O)Oc3ccccc3Cl)s2)cs1 do in these assays?
aSyn UTR act: -68.1*

What do the screens show for `COC(=O)c1ccc(COc2ccc(C(C)(C)C)cc2)o1`?
aSyn UTR act: -166.9*

How did Cc1ccccc1OCc1nc(-c2ccccc2)no1 do in these assays?
aSyn UTR act: -178.5*

What do the screens show for `C=CCSc1nn2c(=O)c3ccccc3nc2s1`?
aSyn UTR act: -119.5*

Results for O=C(/C=C/c1ccccc1O)c1ccc(Cl)cc1 ?
aSyn UTR act: -188.9*

What do the screens show for `Cc1csc(NC(=O)Cc2c(F)cccc2Cl)n1`?
aSyn UTR act: -131.2*

How did O=C(NCC(O)c1ccccc1)c1ccccc1 (stereo not given) do in these assays?
aSyn UTR act: -79.7*

What do the screens show for `Cc1nc2ccccc2c(=O)n1/N=C/c1c(O)ccc2oc3c(c12)CCCC3`?
aSyn UTR act: 85.7

How did CCOc1ccccc1C1C2=C(COC2=O)Nc2cc3c(cc21)OCO3 (stereo not given) do in these assays?
aSyn UTR act: 116.9

Results for CCOc1ccc(-c2ccc(SCC(=O)NCC3CCCO3)nn2)cc1 (stereo not given) ?
aSyn UTR act: -67.2*

What do the screens show for `O=C1c2cccc3c(N4CCCCC4)ccc(c23)C(=O)N1c1ccc(O)cc1`?
aSyn UTR act: -72.4*

Results for COc1ccc(-c2cc3nc4n(c(=O)c3s2)CCC4)cc1 ?
aSyn UTR act: 58.8

Results for CCOC(=O)c1nn(-c2ccc(C)cc2)cc1O ?
aSyn UTR act: -62.3*

Results for O=C(Nc1ccc(CN2CCCCC2)cc1)Nc1ccccc1Cl ?
aSyn UTR act: -90.1*

How did O=C(/C=C/c1ccc2c(c1)OCCCO2)c1ccccc1O do in these assays?
aSyn UTR act: -311.3*

What do the screens show for `CCC(CC)c1nnc(NC(=O)c2ccc3c(c2)OCO3)s1`?
aSyn UTR act: -169.1*

Results for Cc1cc(C(=O)Nc2ccc(Br)cc2)cs1 ?
aSyn UTR act: -130.1*

What do the screens show for `Cc1ccccc1-n1c(C)cc(/C=C(\C#N)C(=O)NCC2CCCO2)c1C` (stereo not given)?
aSyn UTR act: -93.6*

What do the screens show for `CCCC(=O)NC(c1ccc(OC)cc1)c1ccc2cccnc2c1O` (stereo not given)?
aSyn UTR act: 129.2

How did Cc1ccc(C(=O)Nc2cccc(C(F)(F)F)c2)cc1NC(=O)c1cnnc2ccccc12 do in these assays?
aSyn UTR act: 64.2

What do the screens show for `C=Cc1cccc(NC(=O)COc2ccccc2)c1`?
aSyn UTR act: -106.9*

Results for Cc1cccn2cc(CNc3ccccc3)nc12 ?
aSyn UTR act: -73.5*

What do the screens show for `COc1ccc(-c2noc(-c3ccc(Cl)cc3[N+](=O)[O-])n2)cc1OC`?
aSyn UTR act: -118.4*

How did O=c1[nH]nc(Cc2ccc3ccccc3n2)c2ccccc12 do in these assays?
aSyn UTR act: -70.8*

What do the screens show for `CC(=O)c1cccc(NC(=O)Nc2ccc3c(c2)CCC3)c1`?
aSyn UTR act: -91.4*

Results for Cc1cccnc1NC(=S)NC(=O)c1cccs1 ?
aSyn UTR act: -398.5*

Results for CCOC(=O)N1CCN(C(=O)CSCC(=O)Nc2nc(-c3ccc(-c4ccccc4)cc3)cs2)CC1 ?
aSyn UTR act: -125.7*
